Reference: PubChem BioAssay (NCI)
The panel holds about 79,000 compounds, 15% with a hit somewhere; the sample as a whole holds those more often. Active and inactive are the calls of the source. No stated cut-off is given here; in the data, active means growth inhibition above about 70%; inactive means the rest.

Legend:
[1] = NCI Yeast Anticancer Drug Screen. Data for the rad52 strain (AID 147);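 further: 0% = growth of vehicle-treated control cultures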; details: S. cerevisiae rad52 mutant growth inhibition, hits give high values
In short: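 DNA repair-defective yeast; compound exposure; growth scored against vehicle controls.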

[2] = NCI Yeast Anticancer Drug Screen. Data for the wt1 strain (AID 149);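 further: 0% = growth of vehicle-treated wt1 cultures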; details: S. cerevisiae wt1 strain (SPY 50644) growth inhibition, hits give high values
In short: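 Each compound is tested on wt1 yeast and the loss of growth versus vehicle gives the inhibition value.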

[3] = NCI Yeast Anticancer Drug Screen. Data for the rad50EPP+ strain (AID 151);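 further: 0% = growth of vehicle-treated control cultures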; details: S. cerevisiae rad50 mutant strain, hits give high values
In short: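 rad50EPP+ yeast treated with test compounds. Readout: growth vs vehicle control.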

[4] = NCI Yeast Anticancer Drug Screen. Data for the mgt1 strain (AID 153); details: S. cerevisiae mgt1 mutant growth inhibition, hits give high values
In short: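 Growth inhibition relative to vehicle controls was scored for the mgt1 yeast strain after compound exposure.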

[5] = NCI Yeast Anticancer Drug Screen. Data for the rad50 strain (AID 155);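 further: 0% = growth of vehicle-only cultures of the same strain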; details: S. cerevisiae rad50 strain growth inhibition, hits give high values
In short: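 Vehicle-treated cultures provide the reference for the growth inhibition reported for compound-exposed, repair-deficient yeast.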

[6] = NCI Yeast Anticancer Drug Screen. Data for the mec2-1 strain (AID 157); details: S. cerevisiae mec2-1 strain, hits give high values
In short: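 Growth inhibition is read against vehicle-treated controls after compound exposure of the mec2-1 yeast strain, which is defective in DNA damage repair or cell cycle control.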

[7] = NCI Yeast Anticancer Drug Screen. Data for the rad14 strain (AID 159);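 further: 0% = growth of vehicle-treated control cultures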; details: S. cerevisiae rad14 strain growth inhibition, hits give high values
In short: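 Inhibition of growth is reported for a repair-deficient yeast mutant following compound treatment, calculated relative to cultures that received vehicle.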

[8] = NCI Yeast Anticancer Drug Screen. Data for the sgs1 mgt1 strain (AID 161);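 further: 0% = growth of cultures given vehicle only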; details: S. cerevisiae sgs1 mgt1 strain, hits give high values
In short: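 Yeast cells carrying a defined DNA-repair defect were exposed to test compounds. Growth inhibition was measured relative to vehicle-treated controls.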

[9] = NCI Yeast Anticancer Drug Screen. Data for the CLN2oe strain (AID 163);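 further: 0% = growth of vehicle-only control cultures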; details: S. cerevisiae CLN2oe strain, hits give high values
In short: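 Compound-treated yeast; growth vs vehicle ctrl = % inhibition. Genetically altered strain (cell-cycle control).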

[10] = NCI Yeast Anticancer Drug Screen. Data for the cln2 rad14 strain (AID 165);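 further: 0% = growth equal to vehicle treated cultures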; details: S. cerevisiae cln2 rad14 strain, hits give high values
In short: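 Growth inhibition, relative to vehicle-treated controls, is the read-out. The test organism is a yeast strain with defined genetic alterations, cln2 rad14.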

[11] = NCI Yeast Anticancer Drug Screen. Data for the bub3 strain (AID 167); details: S. cerevisiae bub3 mutant strain, hits give high values
In short: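 Mutant yeast screening strain plus compound; vehicle-treated cultures serve as the 0% inhibition reference.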

[12] = NCI Yeast Anticancer Drug Screen. Data for the wt2 strain (AID 169); details: S. cerevisiae wt2 strain growth inhibition, hits give high values
In short: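 Compound exposure of yeast; growth compared with vehicle controls; inhibition reported.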

[13] = NCI Yeast Anticancer Drug Screen. Data for the mlh1 strain (AID 171);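 further: 0% = growth of vehicle-treated control cultures of the same strain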; details: S. cerevisiae mlh1 strain growth inhibition, hits give high values
In short: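 Compounds are applied to a genetically altered yeast strain, and its growth is compared with that of vehicle-treated cultures to give percent inhibition.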

[14] = NCI Yeast Anticancer Drug Screen. Data for the sgs1 strain (AID 173);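 further: 0% = growth of vehicle-only control cultures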; details: S. cerevisiae sgs1 mutant, hits give high values
In short: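 Compounds applied to genetically altered yeast; growth compared with vehicle-treated cultures to give % inhibition.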

[15] = NCI Yeast Anticancer Drug Screen. Data for the mlh1 rad18 strain (AID 175); details: S. cerevisiae mlh1 rad18 strain growth inhibition, hits give high values
In short: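 Cells of a genetically altered yeast strain, deficient in DNA damage repair, were treated with compound. Their growth was then compared with that of vehicle-treated cultures to give inhibition.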

[16] = NCI Yeast Anticancer Drug Screen. Data for the rad18 strain (AID 177); details: S. cerevisiae rad18 mutant growth inhibition, hits give high values
In short: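 Compounds are applied to a repair-deficient yeast strain, and growth is compared with that of vehicle-treated cultures to give percent inhibition.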

[17] = at 5.0 µM (retest, dose inferred, filed as 0.5)
[18] = at 50.0 µM (retest, dose inferred, filed as 5.0)

Measured: growth inhibition

CCC[CH2][Ge]([CH2]CCC)([CH2]CCC)[O]C(=O)C(O)c1ccccc1 (stereo not drawn)
inactive: [1]; at 1.2 µM 1% | [1]; at 3.7 µM 11% | [1]; at 11.0 µM 45% | [2]; at 1.2 µM -4% | [2]; at 3.7 µM -5% | [2]; at 11.0 µM 11% | [2]; at 33.0 µM 60% | [3]; at 1.2 µM -2% | [3]; at 3.7 µM 3% | [3]; at 11.0 µM 8% | [3]; at 33.0 µM 21% | [3]; at 100.0 µM 49% | [4]; at 1.2 µM -1% | [4]; at 3.7 µM -1% | [4]; at 11.0 µM 10% | [5]; at 1.2 µM 3% | [5]; at 3.7 µM 9% | [5]; at 11.0 µM 36% | [6]; at 1.2 µM -1% | [6]; at 3.7 µM 2% | [6]; [17] 50% | [6]; at 11.0 µM 17% | [6]; at 33.0 µM 69% | [6]; [18] 50% | [7]; at 1.2 µM -3% | [7]; at 3.7 µM -7% | [7]; at 11.0 µM -1% | [7]; at 33.0 µM 68% | [9]; at 1.2 µM -3% | [9]; at 3.7 µM 5% | [9]; at 11.0 µM 17% | [10]; [17] 12% | [10]; [18] 12% | [11]; at 1.2 µM -2% | [11]; at 3.7 µM -4% | [11]; [17] 27% | [11]; at 11.0 µM 24% | [11]; [18] 27% | [12]; at 1.2 µM -2% | [12]; at 3.7 µM -2% | [12]; at 11.0 µM 16% | [13]; at 1.2 µM -1% | [13]; at 3.7 µM -2% | [13]; at 11.0 µM 14% | [14]; at 1.2 µM -1% | [14]; at 3.7 µM -1% | [14]; at 11.0 µM 28% | [16]; at 1.2 µM 10% | [16]; at 3.7 µM 7% | [16]; at 11.0 µM 55%
active: [1]; at 33.0 µM 88% | [1]; at 100.0 µM 98% | [2]; at 100.0 µM 99% | [4]; at 33.0 µM 93% | [4]; at 100.0 µM 99% | [5]; [17] 95% | [5]; at 33.0 µM 90% | [5]; [18] 95% | [5]; at 50.0 µM 90.2% | [5]; at 100.0 µM 97% | [6]; at 50.0 µM 90.5% | [6]; at 100.0 µM 99% | [7]; at 100.0 µM 99% | [8]; [17] 97% | [8]; [18] 97% | [8]; at 50.0 µM 89.5% | [9]; at 33.0 µM 83% | [9]; at 100.0 µM 99% | [10]; at 50.0 µM 91.2% | [11]; at 33.0 µM 88% | [11]; at 50.0 µM 88.3% | [11]; at 100.0 µM 99% | [12]; at 33.0 µM 81% | [12]; at 100.0 µM 99% | [13]; at 33.0 µM 88% | [13]; at 100.0 µM 99% | [14]; at 33.0 µM 91% | [14]; at 100.0 µM 99% | [15]; [17] 84% | [15]; [18] 84% | [15]; at 50.0 µM 89.7% | [16]; at 33.0 µM 89% | [16]; at 100.0 µM 99%

CSC(=S)N/N=C/c1ccccc1
active: [3]; at 100.0 µM 75% | [5]; at 11.0 µM 82% | [5]; at 33.0 µM 83% | [5]; [18] 86% | [5]; at 50.0 µM 94.6% | [5]; at 100.0 µM 82% | [6]; [18] 76% | [6]; at 50.0 µM 75.8% | [8]; [18] 87% | [8]; at 50.0 µM 75.2% | [11]; [18] 82% | [11]; at 50.0 µM 90%
inactive: [1]; at 1.2 µM 10% | [1]; at 3.7 µM 20% | [1]; at 11.0 µM 53% | [1]; at 33.0 µM 67% | [1]; at 100.0 µM 67% | [2]; at 1.2 µM 4% | [2]; at 3.7 µM 11% | [2]; at 11.0 µM 29% | [2]; at 33.0 µM 48% | [2]; at 100.0 µM 43% | [3]; at 1.2 µM -1% | [3]; at 3.7 µM 2% | [3]; at 11.0 µM 16% | [3]; at 33.0 µM 60% | [4]; at 1.2 µM 3% | [4]; at 3.7 µM 2% | [4]; at 11.0 µM 22% | [4]; at 33.0 µM 27% | [4]; at 100.0 µM 39% | [5]; at 1.2 µM 28% | [5]; at 3.7 µM 57% | [5]; [17] 38% | [6]; at 1.2 µM 5% | [6]; at 3.7 µM 13% | [6]; [17] 48% | [6]; at 11.0 µM 10% | [6]; at 33.0 µM 20% | [6]; at 100.0 µM 23% | [7]; at 1.2 µM -1% | [7]; at 3.7 µM -1% | [7]; at 11.0 µM 12% | [7]; at 33.0 µM 22% | [7]; at 100.0 µM 29% | [8]; [17] 26% | [9]; at 1.2 µM -3% | [9]; at 3.7 µM 3% | [9]; at 11.0 µM 14% | [9]; at 33.0 µM 22% | [9]; at 100.0 µM 17% | [10]; [17] 16% | [10]; [18] 21% | [10]; at 50.0 µM 49.3% | [11]; at 1.2 µM 32% | [11]; at 3.7 µM 28% | [11]; [17] 46% | [11]; at 11.0 µM 59% | [11]; at 33.0 µM 60% | [11]; at 100.0 µM 59%
